About 79,000 compounds went through this panel and 15% of them were active in at least one assay; those are over-represented in the sample as a whole. Values without a mark were called inactive. Active and inactive are the calls of the source. Rule as the data show it: active = growth inhibition above about 70%; inactive = the rest.
Columns and labels:
[1] = NCI Yeast Anticancer Drug Screen. Data for the rad50 strain (AID 155);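 also: 0% = growth of vehicle-only cultures of the same strain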; conditions: S. cerevisiae rad50 strain growth inhibition; at 50.0 µM; hits give high values
Summary of the method: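 Genetically altered yeast (DNA repair pathway); compound treatment; growth inhibition vs vehicle ctrl.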

[2] = NCI Yeast Anticancer Drug Screen. Data for the mec2-1 strain (AID 157); conditions: S. cerevisiae mec2-1 strain, at 50.0 µM, hits give high values
Summary of the method: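 Each compound was tested on mec2-1 yeast, a strain altered in DNA damage repair or cell cycle control. Growth inhibition is reported relative to vehicle.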

[3] = NCI Yeast Anticancer Drug Screen. Data for the sgs1 mgt1 strain (AID 161);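 also: 0% = growth of cultures given vehicle only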; conditions: S. cerevisiae sgs1 mgt1 strain, at 50.0 µM, hits give high values
Summary of the method: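 Inhibition of yeast growth, normalised to vehicle-treated controls, is reported for a strain bearing genetic alterations in DNA damage repair.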

[4] = NCI Yeast Anticancer Drug Screen. Data for the cln2 rad14 strain (AID 165);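 also: 0% = growth equal to vehicle treated cultures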; conditions: S. cerevisiae cln2 rad14 strain, at 50.0 µM, hits give high values
Summary of the method: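 Test compounds were added to cln2 rad14 yeast cultures; inhibition of growth was then determined by comparison with vehicle treatment.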

[5] = NCI Yeast Anticancer Drug Screen. Data for the bub3 strain (AID 167); conditions: S. cerevisiae bub3 mutant strain, at 50.0 µM, hits give high values
Summary of the method: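 Yeast carrying a defined mutation is treated with each compound, and growth is compared with that of vehicle-exposed cells to give inhibition.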

[6] = NCI Yeast Anticancer Drug Screen. Data for the mlh1 rad18 strain (AID 175); conditions: S. cerevisiae mlh1 rad18 strain growth inhibition; at 50.0 µM; hits give high values
Summary of the method: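 Inhibition values reflect reduced growth of mutant yeast versus vehicle-treated controls following compound exposure; the mutations affect DNA damage repair.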

| SMILES | growth inhibition [1] | growth inhibition [2] | growth inhibition [3] | growth inhibition [4] | growth inhibition [5] | growth inhibition [6] |
| --- | --- | --- | --- | --- | --- | --- |
| COc1ccc2[nH]c3c(C)c4c(c(C)c3c2c1)CN(C)CC4 | 3.7% | 4.95% | -17.2% | -1.25% | -7.6% | -5.85% |
| COc1cc(-c2ccc(Br)[nH]2)[nH]c1C=NCC(C)C | 78.5% (active) | 78.5% (active) | 78.8% (active) | 78.2% (active) | 69% | 86.7% (active) |
| C[N+](C)(C)/N=C/c1ccc(O)c(O)c1 | -48.2% | -23.8% | -15.3% | -16% | -14.9% | -13.8% |
| NNc1ccc(S(=O)(=O)O)cc1Cl | 8.35% | -14.4% | 3.05% | 4.7% | 15.7% | 2.45% |
| O=C1c2cc([N+](=O)[O-])ccc2-c2c(F)cc(F)cc21 | -58.5% | -8.05% | 9.35% | -50.4% | -2.1% | -10.7% |
| CCN(CC)C(=O)c1cccc(N)c1 | 12.6% | -11.3% | 11.5% | 11% | 25.3% | 14% |
| CC(C)=CCC/C(C)=C/CO | -48.8% | -27.8% | -3.55% | 35.1% | -47.8% | -14.2% |
| CCOC(=O)Cn1c(=O)c2nc(SC)sc2n(-c2ccccc2)c1=O | -19.9% | 10.8% | -37.1% | 6.9% | -1.45% | 9.4% |
| [N-]=[N+]=NC[C@H]1OCO[C@H](CN=[N+]=[N-])[C@@H](OCCOCCCl)[C@@H]1OCCOCCCl | -13.1% | -23.4% | -10.6% | -21.1% | -28.8% | -15.8% |
| O=C1CC2COc3ccc(OCCN4CCCC4)cc3C2=NN1c1ccccc1 (configuration not stated) | -4.75% | 16.9% | -22.7% | -18.9% | 2.15% | 1.1% |
| CN[C@H]1CC[C@]23C[C@]24CC[C@]2(C)[C@@H]([C@H](C)N(C)C)CC[C@@]2(C)[C@@H]4CC[C@H]3C1(C)C | 1.3% | -4.65% | 9.2% | 6.35% | 8.25% | -63.8% |
| O=C(O)/C=C\C(=O)Nc1ccc2c(c1)-c1ccccc1C2 | -6.95% | -16.4% | -14.6% | -22.4% | -28.1% | 2.15% |
| O=C(/C(=C(/[O-])C(F)(F)F)[n+]1cccc2ccccc21)C(F)(F)F | -8.6% | -4.65% | -11.2% | -10.4% | -1.4% | 5.2% |
| COC(=O)c1cc(C(c2cc(C)c(O)c(C(=O)OC)c2)c2cc(C)c(O)c(C(=O)OC)c2)cc(C)c1O | -6.9% | 10.6% | -4.4% | -6.2% | -0.3% | 3.9% |
| CC1=CC(=O)C(=O)c2ccccc21 | -34.9% | -9.65% | -5.5% | 10.4% | -4.4% | -4.9% |
| Cc1c(N)nc(C(CC(N)=O)NCC(N)C(N)=O)nc1C(=O)NC(C(=O)NC(C)C(O)C(C)C(=O)NC(C(=O)NCCc1nc(-c2nc(C(=O)NCCC[S+](C)CC(N)=O)cs2)cs1)C(C)O)C(OC1OC(CO)C(O)C(O)C1OC1OC(CO)C(O)C(OC(N)=O)C1O)c1cnc[nH]1 (configuration not stated) | 63.9% | 58.9% | 71.7% (active) | 56.9% | 80% (active) | 75.7% (active) |
| CCCCC(Sc1cc(Cl)c(C)cc1S(=O)(=O)Nc1n[nH]c(N)n1)C(=O)OC (configuration not stated) | -4.85% | -12.3% | 50% | 7% | -18.8% | 5.75% |
| CSC1(SC2=NCCN2)SC2(NCCN2)S1 | 1.75% | -10.8% | -41.6% | -24.1% | -1.55% | -18.1% |
| O=C(O)CCNCC(=O)O | -28.1% | -32.6% | -21.9% | 3.2% | -21.7% | -23.6% |

| SMILES | growth inhibition [1] | growth inhibition [2] | growth inhibition [3] | growth inhibition [4] | growth inhibition [5] | growth inhibition [6] |
| --- | --- | --- | --- | --- | --- | --- |
| CC1([N+](=O)[O-])COC2(CCCC2)OC1 | 26.4% | 12.2% | 4.75% | -21.8% | -12.9% | 33.6% |
| CC(C)=C=CC(C)(C)NS(=O)(=O)NC(C)(C)C=C=C(C)C | 12.5% | -9.85% | 2.4% | 3.35% | -16.6% | 8.35% |
| O=C(c1ccc(Cl)cc1)c1cccc(Cl)c1 | -6.35% | -16.1% | -3.7% | -1.5% | -10% | 6.3% |
| CON(C)S(=O)(=O)c1ccc(Cl)cc1 | 7.75% | -9.5% | -4.15% | -18.9% | -2.25% | -6.2% |
| CCc1ccc2oc(-c3cc(O)c(-c4nc5cc(CC)ccc5o4)cc3O)nc2c1 | -19.2% | -25.9% | -22.2% | 1.1% | -25.5% | 12.6% |
| CC12CC1CCCC2OC(=O)c1cc([N+](=O)[O-])cc([N+](=O)[O-])c1 (configuration not stated) | 4.75% | 2.15% | -5.7% | -12.7% | -7.65% | -0.15% |
| CCN(CC)CCCO | 27.8% | -12.3% | -7.75% | -8.8% | -4.6% | 20.1% |
| O=S(=O)(NCCBr)c1ccccc1 | -1.5% | 2.45% | -8.9% | 11.6% | -2% | 2.05% |
| CC(C)(C)c1ccc(-c2nc3ccc([N+](=O)[O-])cc3c(=O)o2)cc1 | 12.1% | 15.8% | 35% | -13.1% | 16.1% | 33.5% |
| Cc1onc(-c2c(Cl)cccc2Cl)c1C(=O)Nc1ccc(Cl)c(Cl)c1Cl | -12.4% | -14.7% | -3.2% | 12.1% | 2.25% | -8.25% |
| O=C(CN1C(=O)c2ccccc2C1=O)OCC(=O)c1ccccc1 | 18.9% | 12.4% | 1.5% | 0.4% | 12.9% | 4.4% |
| CCN(CCO)CC(=O)c1cc(Cl)ccc1OC | -3.85% | 13.6% | 16.2% | -37% | 6.55% | 19.4% |
| S=C(CC(=S)N1CCOCC1)N1CCOCC1 | -15.1% | -1.5% | -10.5% | -14.7% | -11.7% | -1.75% |
| CC1(OC(=O)Nc2ccccc2)CCCCC1 | 5.75% | -0.8% | 0.9% | 3.55% | 3.55% | -9.95% |
| Cc1ccc(-c2ccno2)cc1 | 1.7% | 3.15% | 1.25% | -14.3% | -8.3% | 2.25% |
| C=C1CC(OC(C)=O)/C=C(/C)CCC(C(C)(C)O)CC1O (configuration not stated) | 6.7% | -32% | -11.2% | 7.65% | -8% | -20.9% |
| COc1cc(/C=C/C(C)=O)ccc1OP(=O)(O)O | -22.4% | -24.4% | -29.8% | 0.1% | -32.1% | 7.65% |
| C1=C/CCC2OC2CC/C=C/CC/1 (configuration not stated) | -9.8% | -55.2% | -24.8% | 11.8% | -29.2% | -4.2% |

From PubChem BioAssay (NCI)
